“And” between values parts separate entries of the source, which are not always exact repeats. Equal entries are not always repeated. The panel holds about 83,000 compounds, 20% with a hit somewhere; the sample as a whole holds those more often.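 Single-concentration screen, 48 h exposure, 96-well plates. Endpoint: percent growth. Below 10 = active.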 The source made the active and inactive calls.
tested on: HL-60(TB) leukemia; test: NCI-60 one-dose screen, 48 h (100 = growth as untreated, 0 = no growth, -100 = all killed); conditions: 10 µM unless noted

| Compound | growth |
| --- | --- |
| O=C(c1nn(-c2ccc(Cl)cc2)cc1O)n1nc(C(F)(F)F)cc1-c1ccccc1 | -14.8% (active) |
| Nc1c(C(=O)Nc2ccncc2)sc2nc3c(cc12)CCCCCC3 | 67.1% (inactive) |
| C=C1CCC2C3(C)COC(c4ccc(N(C)C)cc4)OC3CCC2(C)C1C/C=C1/C(=O)OCC1O (stereo not given) | 15.3% (inactive) |
| CC1CCC2(C(=O)O)CCC3(C)C(=CCC4C5(C)CCC(O)C(C)(C)C5CCC43C)C2C1C (stereo not given) | 5.83% (active) and 40.2% (inactive) |
| COc1cnc2c(c1)C(=O)c1c-2n(CCCN2CCN(C)CC2)c(=O)c2cc([N+](=O)[O-])ccc12 | -54% (active) |
| Cc1nc2sc(C(=O)Nc3cccc(Cl)c3C)c(N)c2cc1C(=O)c1ccccc1 | 5.28% (active) |
| C=CCN(/C=C/CN(CC=C)CC=C)CC=C | 102% (inactive) |
| O=c1[nH]ncc(Br)c1Br | 65.5% (inactive) |
| CC(O)c1nc2c(c(=O)n(C)c(=O)n2C)n1C (stereo not given) | 100% (inactive) |
| FC(F)(F)c1ccc(-c2cnc(-c3nn[nH]n3)nc2NC2CCCCCC2)cc1 | 31.1% [50 µM] (inactive) |
| O=C(Cn1c(=O)sc2nc3ccccc3nc21)Nc1ncc(Cc2cccc(Cl)c2Cl)s1 | 98.3% (inactive) |
| CC(C)N(Cc1ccccc1)c1c(S)ssc1=S | -23.3% (active) |
| COc1ccc2oc3cc(NCCN(C)C)ccc3c(=O)c2c1 | 22% (inactive) |
| CCOC(=O)c1cc(C(=O)c2cc(OC)c(OC)c(OC)c2)n2ncccc12 | -32.5% (active) |
| CCOc1ccc2c(S(=O)(=O)O)cccc2c1[N+](=O)[O-] | 113% (inactive) and 95.7% (inactive) |

Reference: PubChem BioAssay (NCI)
